Structures are written as SMILES. Structures can show the parent of a compound that is named as a salt. A number with no mark means an inactive call.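 How the source made its calls: active = log2 fold change beyond 2 SD from the library mean after excluding viability outliers; inactive = within 2 SD.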

The target in this test is PARP1 L713F-nLuc biosensor (HCT116) (UniProt P09874). Put plainly: PARP1 L713F-nLuc/akaLuc ratio relative to DMSO control (biosensor stabilization) (fold change); higher = more PARP1 biosensor stabilization (target engagement / stabilizer), active = hit call of the paper. The settings on record: stock concentration (mM; final µM = stock mM x 1): 10; 24 h.
PARP1 L713F-nLuc biosensor (HCT116), sequence (P09874 whole entry L713F, looked up): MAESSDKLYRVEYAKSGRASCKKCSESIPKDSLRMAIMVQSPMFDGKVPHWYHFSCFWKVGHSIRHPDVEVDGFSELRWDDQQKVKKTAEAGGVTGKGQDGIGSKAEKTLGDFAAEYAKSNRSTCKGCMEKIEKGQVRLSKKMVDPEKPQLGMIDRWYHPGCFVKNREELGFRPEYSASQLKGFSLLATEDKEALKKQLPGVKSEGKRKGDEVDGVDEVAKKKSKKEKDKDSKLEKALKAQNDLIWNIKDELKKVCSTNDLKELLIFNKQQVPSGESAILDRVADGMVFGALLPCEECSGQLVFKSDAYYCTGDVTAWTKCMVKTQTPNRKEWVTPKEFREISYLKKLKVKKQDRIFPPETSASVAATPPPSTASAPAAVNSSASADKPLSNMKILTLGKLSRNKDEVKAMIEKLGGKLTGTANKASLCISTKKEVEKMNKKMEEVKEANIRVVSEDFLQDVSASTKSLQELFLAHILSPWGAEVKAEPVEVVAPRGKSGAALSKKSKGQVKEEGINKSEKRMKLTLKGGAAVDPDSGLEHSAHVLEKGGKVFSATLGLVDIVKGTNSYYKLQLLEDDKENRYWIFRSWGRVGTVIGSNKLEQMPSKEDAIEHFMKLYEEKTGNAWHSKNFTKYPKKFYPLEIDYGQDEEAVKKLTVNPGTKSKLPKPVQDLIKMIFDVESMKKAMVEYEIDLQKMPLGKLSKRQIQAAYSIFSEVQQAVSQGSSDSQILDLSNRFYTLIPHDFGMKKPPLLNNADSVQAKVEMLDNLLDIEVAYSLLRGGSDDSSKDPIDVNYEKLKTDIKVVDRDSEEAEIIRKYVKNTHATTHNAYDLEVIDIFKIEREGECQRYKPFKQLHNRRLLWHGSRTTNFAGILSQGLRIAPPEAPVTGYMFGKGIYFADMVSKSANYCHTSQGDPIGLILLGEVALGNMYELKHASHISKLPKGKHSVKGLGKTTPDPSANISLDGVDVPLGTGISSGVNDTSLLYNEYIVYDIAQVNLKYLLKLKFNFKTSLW
Turning to `COc1cc(OC)c2c(=O)[nH]c(-c3cc(C)c(OCCO)c(C)c3)nc2c1` [Apabetalone], the “PARP1 L713F-nLuc/akaLuc ratio” value is 1.28.

Turning to `O=C(O)CCCCC(CCSCc1ccccc1)SCc1ccccc1` (stereo unspecified), the “PARP1 L713F-nLuc/akaLuc ratio” value is 1.06.

Turning to `NC(=O)c1cccc(-c2cccc(OC(=O)NC3CCCCC3)c2)c1`, the “PARP1 L713F-nLuc/akaLuc ratio” value is 1.05.

Consider `CCN(CC)CCNC(=O)c1c(C)[nH]c(/C=C2\C(=O)Nc3ccc(-c4csc(-c5ccccc5)n4)cc32)c1C` [Amcasertib (BBI503)], for which the “PARP1 L713F-nLuc/akaLuc ratio” value is 0.885.

On to `N=C(NOCC(O)CN1CCCCC1)c1cccnc1` (stereo unspecified), for which the “PARP1 L713F-nLuc/akaLuc ratio” value was 0.933.

As to `c1cc(-c2cnn3cc(-c4ccc(OCCN5CCCCC5)cc4)cnc23)ccn1` [Dorsomorphin], the “PARP1 L713F-nLuc/akaLuc ratio” value was 1.11.

As for `Cn1cc(C2=C(c3cn(CCCSC(=N)N)c4ccccc34)C(=O)NC2=O)c2ccccc21` [Ro 31-8220 (mesylate)], the “PARP1 L713F-nLuc/akaLuc ratio” value is 1.62.

In the case of `CCS(=O)(=O)N1CCN(c2ccc(Nc3ncc(C(N)=O)c(NC4CC4)n3)cc2)CC1`, the “PARP1 L713F-nLuc/akaLuc ratio” value was 1.99.

As to `O=C(O)c1ccccc1Nc1cccc(C(F)(F)F)c1` [Flufenamic acid], the “PARP1 L713F-nLuc/akaLuc ratio” value was 1.23.

Regarding `O=C(Nc1cccc(Cl)c1)Nc1ncc(CCNc2ncnc3ccsc23)s1` [SNS-314 (mesylate)], the “PARP1 L713F-nLuc/akaLuc ratio” value is 1.11.

As for `CC[C@]1(O)C[C@@H]2CN(CCc3c([nH]c4ccccc34)[C@@](C(=O)OC)(c3cc4c(cc3OC)N(C)[C@H]3[C@@](O)(C(=O)OC)[C@H](OC(C)=O)[C@]5(CC)C=CCN6CC[C@]43[C@@H]65)C2)C1` [Vinblastine sulfate], the “PARP1 L713F-nLuc/akaLuc ratio” value was 1.03.

For the origin of these results see the supplement of paper PMC11624193, “Coupling cellular drug-target engagement to downstream pharmacology with CeTEAM” (Nature Communications, 2024).
